High-throughput results from PubChem BioAssay.
ST2 inh = inhibitors of human ST2 (IL1RL1) binding to IL-33; inhibition, % for hits at 17 µM; AlphaLISA ST2-Fc/biotin-IL-33 interaction, 1 h; 78,000 tested, 2.3% active; AID 1259354; Q01638; in the data active = inhibition above about 30%
Target sequence (Q01638 whole entry, looked up): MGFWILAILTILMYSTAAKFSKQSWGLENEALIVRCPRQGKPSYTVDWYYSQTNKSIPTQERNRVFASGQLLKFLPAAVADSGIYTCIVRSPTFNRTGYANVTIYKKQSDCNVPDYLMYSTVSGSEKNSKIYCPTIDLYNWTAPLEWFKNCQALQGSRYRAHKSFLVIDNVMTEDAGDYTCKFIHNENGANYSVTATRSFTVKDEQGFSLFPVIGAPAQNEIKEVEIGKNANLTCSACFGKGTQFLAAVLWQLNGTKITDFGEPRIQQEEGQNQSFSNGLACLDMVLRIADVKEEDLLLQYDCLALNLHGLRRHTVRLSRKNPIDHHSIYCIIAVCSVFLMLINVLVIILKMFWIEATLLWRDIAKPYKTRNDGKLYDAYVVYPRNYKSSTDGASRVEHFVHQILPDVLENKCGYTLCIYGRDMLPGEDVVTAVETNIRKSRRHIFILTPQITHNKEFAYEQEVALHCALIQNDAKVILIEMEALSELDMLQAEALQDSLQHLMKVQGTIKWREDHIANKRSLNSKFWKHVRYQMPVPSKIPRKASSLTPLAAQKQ
Numbers stand for hits; . = inactive. The sample as a whole holds a higher share of hits than the screen did.

SMILES | ST2 inh
O=C(Nc1ccccc1-c1ccccc1)c1ccccc1 | .
CCOc1ccc(S(=O)(=O)Nc2ccc(I)cc2)cc1 | .
Nc1cccc(C(=O)Nc2ccccc2Cl)c1 | .
O=C1CC(c2n[nH]c(Cc3ccccc3)n2)CN1Cc1cccnc1 (configuration not stated) | .
COCC1CCCN(C(=O)c2ccc(N(C)Cc3ccsc3)nc2)C1 (configuration not stated) | .
Cn1nc(C(=O)NC2CCCN(CC3CCCCC3)C2)ccc1=O (configuration not stated) | .
Cc1ccnc(NC(c2cccnc2)c2ccc3cccnc3c2O)c1 (configuration not stated) | .
COC(=O)CN(C)Cc1cnc(S(C)(=O)=O)n1CC(C)C | .
CC(=O)c1ccc(NC(=O)O[C@@H]2CO[C@H]3[C@@H]2OC[C@@H]3NC(=O)NC2CCCCC2)cc1 | .
O=C(Nc1ccccc1C(=O)O)c1ccccc1 | 33%
Cc1ccsc1CN(CCN(C)C)Cc1ccc2nonc2c1 | .
COc1cccc(NC(=O)CSc2c3c(nc4ccccc24)CCC3)c1 | .
O=C(c1ccccc1Br)N1N=C(c2ccc(Br)cc2)CC1c1ccco1 (configuration not stated) | .
O=C(Nc1ccc2oc(-c3ccncc3)nc2c1)c1ccc(-c2ccccc2)o1 | 41%
Cc1cc(C)n(-c2cc(N3CCN(C(=O)c4ccco4)CC3)ccc2[N+](=O)[O-])n1 | .
Cc1ccc(NC(=O)c2ccc(Cl)cc2Cl)cc1[N+](=O)[O-] | .
O=C(CN1CCN(Cc2ccccc2)C1=O)NCc1cccnc1 | .
O=C(NCCCc1ccccc1)C1CC12CCN(C(=O)c1cccc(-c3ccccc3F)c1)CC2 (configuration not stated) | .
CCCC(=O)Oc1ccc(C2C(C#N)=C(N)OC3=C2C(=O)CC(C)(C)C3)cc1 (configuration not stated) | .
O=C(NCc1cccnc1)c1ccc2nc3ccsc3c(=O)n2c1 | .
O=C(Nc1ccc2nc(-c3ccco3)c(-c3ccco3)nc2c1)N1CCOCC1 | 36%
N#CC(c1ccccc1)C(C#N)c1ccccc1 (configuration not stated) | .
COc1cc2oc(-c3ccccc3)cc(=O)c2c(O)c1OC | .
O=c1oc2ccccc2cc1-c1csc(Nc2ncccn2)n1 | 34.0%
Cc1cccc2oc(-c3cc(N=Cc4ccc([N+](=O)[O-])cc4)ccc3O)nc12 | 30%
SMILES | ST2 inh
O=C(Nc1c(F)c(F)c(F)c(F)c1F)C(Sc1ccccc1)c1ccccc1 (configuration not stated) | .
CN(C)c1ccc(CN2CCN(c3ccc([N+](=O)[O-])cc3)CC2)cc1 | 51%
COc1cccc(OCCOc2ccc(/C=C3\C(=O)NN(c4ccccc4)C3=O)cc2)c1 | .
O[C@@H]1C[C@@H](c2nc(-c3ccccc3)no2)N(Cc2cccnc2)C1 | .
O=c1[nH]nc(SCc2cccc(Cl)c2)c(=O)[nH]1 | .
Cc1ccc(S(=O)(=O)N(Cc2ccc([N+](=O)[O-])cc2)C(C)(C)C)cc1 | .
Cc1c(N=Cc2ccc(Cl)o2)c(=O)n(-c2ccccc2)n1C | .
O=S(=O)(N=C(Nc1ccccc1)c1ccccc1)c1ccc(Br)cc1 | .
Cc1cc(NC(=O)c2noc3c2CC(C)CC3)no1 (configuration not stated) | .
CCCCc1ncc(CN2CCc3[nH]cnc3C2c2cccc(O)c2)[nH]1 (configuration not stated) | 37%
COc1ccc(Cl)cc1NC(=O)c1c(-c2c(F)cccc2Cl)noc1C | .
O=C(NCc1ccccc1)c1ccccc1-c1nc2ccccc2[nH]1 | .
Cc1cc(C)nc(SCc2cn3cccnc3n2)n1 | .
O=S(=O)(c1ccc(-c2csc(=Nc3ccccc3)n2CCCO)cc1)N1CCOCC1 | 39%
COc1ccc(/C=C/c2nc3ccccc3c(=O)n2Cc2ccccc2)cc1 | .
COc1cc(/C=C2/C(=O)NN(c3ccc(C)c(Cl)c3)C2=O)cc(OC)c1OC | .
CC(C(=O)N1CCN(c2cccc(Cl)c2)CC1)N1C(=O)c2ccccc2C1=O (configuration not stated) | .
Cc1ccc(OCC(=O)N2CCN(c3ccccc3)CC2)cc1C | .
CCN(CC)C(=O)[C@@H](C)C1CC[C@@]2(C)CC[C@H](NC(=O)c3ccncc3)[C@@H](C)[C@@H]2[C@H]1O (some centres not stated) | 49%
Cc1ccc(C2=N/C(=C\c3cccc([N+](=O)[O-])c3)C(=O)O2)cc1[N+](=O)[O-] | .
CCN(CC)CCCNC(=O)c1nnn(Cc2ccccc2)c1N | .
Cc1ccc(Oc2ccc(C(F)(F)F)cc2NC(=O)c2cccnc2)cc1 | .
CC1(C)CC(=O)C2=C(C1)Nc1cc(C(=O)c3ccccc3)ccc1NC2c1ccco1 (configuration not stated) | .
COc1cc(C2C(C(=O)Nc3cccc(C)n3)=C(C)NC3=C2C(=O)CC(C)(C)C3)ccc1O (configuration not stated) | .
COc1cc(-c2cc(NC(C)C)ncn2)cc(OC)c1OC | .
SMILES | ST2 inh
CCC(=O)OCCNc1cc(C)c2noc3c2c1C(=O)c1ccccc1-3 | 33.0%
O=C(NCCN1CCCC1)c1ccc(CS(=O)(=O)c2ccc(Br)cc2)o1 | .
O=S(=O)(c1cccc(Cl)c1Cl)N1CCOCC1 | .
COc1ccc(/C=C2/C=C(c3cc(OC)ccc3OC)OC2=O)c(OC)c1 | 40%
O=C(c1ccc(C(=O)N2CCc3ccccc32)cc1)N1CCc2ccccc21 | .
O=[N+]([O-])c1cc(C=Nc2ccc(-c3nc4ccccc4o3)cc2)cc([N+](=O)[O-])c1 | .
Cc1ccc(CN2CCN(Cc3cnc(-c4ccccc4)s3)CC2CCO)o1 (configuration not stated) | .
O=C(O)[C@@H]1[C@H](C(=O)Nc2cccc3cccnc23)[C@@H]2C=C[C@H]1C2 | .
Cc1cccc(OCCCN2CCNCC2)c1C | .
CCCCOC(=O)C1=C(C)Nc2nnnn2C1c1cccc(Cl)c1 (configuration not stated) | .
COCC1CCN(C(=O)c2ccc(OC3CCN(C4CCCC4)CC3)c(OC)c2)C1 (configuration not stated) | .
COc1ccc(NC(=O)C(Cc2ccccc2)N2C(=O)c3ccccc3C2=O)cc1 (configuration not stated) | .
Cc1nc(C)c(C(=O)N(CCN(C)C)CC2CCCN(Cc3ccccc3F)C2)s1 (configuration not stated) | .
CCN(CC)CCNC(=O)C1(O)c2ccccc2NC(=O)N1c1ccc(Cl)c(Cl)c1 (configuration not stated) | .
Cc1c(C(=O)N2CCCC2)c(S(=O)(=O)Nc2ccc(S(N)(=O)=O)cc2)c(C)n1C | .
O=[N+]([O-])c1cc2c(cc1C=Nc1ccc3oc(-c4cccc(F)c4)nc3c1)OCO2 | .
